Assay outcomes deposited in PubChem BioAssay by Broad Institute.
Shown is part of a subset that was picked to be rich in hits.
CD40 NFkB inh = CD40 pathway inhibition in BL2 cells | BL2 NF-kB luciferase reporter, CD40L-induced, 4 h | inhibition, % at 10 µM | 83,000 tested, 0.94% active;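 active = mean inhibition of at least 50% with a set share of replicates also reaching that level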;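 also: 0% = neutral control wells and 100% = IKK inhibitor VII at 50 µM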
An asterisk follows results filed as active; ! = repeats disagree; [ ] = another dose, or the depositor's remark.

SMILES	CD40 NFkB inh
CO[C@@H](CN(C)C(=O)c1ccccc1F)[C@@H](C)CN([C@@H](C)CO)S(=O)(=O)c1ccccc1	4
CC(=O)NC[C@H]1[C@@H](c2ccc(-c3cccnc3)cc2)[C@H](CO)N1C(=O)C1CCC1	6[25 µM]
O=C1Nc2ccccc2CCc2ccccc21	3
COC(=O)c1ccc(CN2CC(=O)N3[C@@H](CO)[C@H](c4ccc(-c5cccnc5)cc4)[C@@H]3C2)cc1	7[25 µM]
OC[C@@H]1Nc2ccc(C#Cc3ccc(F)cc3)cc2[C@H]2[C@@H]1CCN2Cc1ccc2c(c1)OCO2	2[25 µM]
Cc1noc(C)c1S(=O)(=O)Nc1ccc2c(c1)C(=O)N([C@H](C)CO)C[C@H](C)[C@@H](CN(C)C(=O)Nc1cccc3ccccc13)OCCCC[C@@H](C)O2	0[25 µM]
C[C@H](CO)N1C[C@H](C)[C@H](CN(C)C(=O)[C@H](Cc2ccccc2)N(C)C)OCc2ccccc2-c2c(n(C)c3ccccc23)C1=O	25[25 µM]
C[C@H](CO)N1C[C@H](C)[C@H](CN(C)Cc2cccc(C(=O)O)c2)OCc2ccccc2-c2c(n(C)c3ccccc23)C1=O	-9
O=C(c1ccccc1)N1CCN(C2CCCCCC2)CC1	-3
CCS(=O)(=O)N1CC2(CN(C(=O)c3cccnc3)C2)c2c(n(C)c3cc(OC)ccc23)[C@H]1CO	4[25 µM]
CCCCCCCCCCCCCCCC(=O)C1C(=O)OC(CO)C1=O (configuration not stated)	-13[25 µM]
COc1ccc(S(=O)(=O)N(C)C[C@@H]2Oc3ccc(NS(=O)(=O)c4c(C)noc4C)cc3C(=O)N([C@@H](C)CO)C[C@@H]2C)cc1	7[25 µM]
CCS(=O)(=O)N1CCCCN2[C@@H](CO)[C@@H](c3ccc(-c4ccccc4F)cc3)[C@@H]2C1	-16[25 µM]
CN(C)C(=O)c1cccc(-c2ccc(C3[C@@H]4CN(S(=O)(=O)Cc5ccccc5)C[C@H]3N4)cc2)c1 (some centres not stated)	-18
O=C(c1cccnc1)N1CC[C@@H]2[C@H]1c1cc(-c3cccc(F)c3)ccc1N[C@@H]2CO	-34[25 µM]
Cn1cc(C(=O)c2ccccc2)cc1-c1nc2ccccc2n1C	-2
Cc1[nH]c2ccccc2c1CCO	18
COc1ccccc1-c1ccc([C@@H]2[C@@H](C#N)N(C(=O)C3CC3)[C@@H]2CO)cc1	-14
C/C=C/c1ccc(C2[C@H]3CNC[C@@H]2N3Cc2ccccc2C(F)(F)F)cc1 (some centres not stated)	-10[25 µM]
N#C[C@H]1[C@H](c2ccc(C#Cc3ccccc3F)cc2)[C@H](CO)N1C(=O)C1CCC1	-3
COc1ccccc1NC(=O)N(C)C[C@@H]1OCc2ccccc2-c2c(n(C)c3ccccc23)C(=O)N([C@@H](C)CO)C[C@@H]1C	-3
C[C@@H]1CN([C@@H](C)CO)C(=O)CCCn2cc(nn2)CO[C@@H]1CN(C)S(=O)(=O)c1cccc(C#N)c1	7[25 µM]
COc1cccc(CN2CC3(CN(C)C3)c3c(n(C)c4cc(OC)ccc34)[C@@H]2CO)c1	-12[25 µM]
CC(C)NC(=O)N1[C@@H]2CN(CC(F)(F)F)C[C@H]1C2c1ccc(Br)cc1 (some centres not stated)	8
CCC(=O)N1[C@@H]2Cn3c(ccc(-c4ccccc4F)c3=O)[C@H]1[C@@H](C(=O)NC1CCC1)[C@@H]2CO	-5[25 µM]
SMILES	CD40 NFkB inh
Cc1ccc(C(OCC(O)CNCc2ccc(F)cc2)c2ccccc2)cc1 (configuration not stated)	50*
CC(=O)N(C)C[C@@H]1Oc2c(NC(=O)NC(C)C)cccc2C(=O)N(C)C[C@H]1C	1
COc1ccc(-c2cnc3c(c2)C(=O)N([C@H](C)CO)C[C@@H](C)[C@@H](CN(C)C(=O)Nc2c(C)noc2C)O3)cc1	65*[25 µM]
N#C[C@@H]1[C@@H](c2ccc(C#Cc3ccccc3F)cc2)[C@H](CO)N1C(=O)C1CCC1	-29
C[C@@H]1CN([C@@H](C)CO)C(=O)c2cccc(NC(=O)Nc3ccc(F)cc3)c2O[C@@H]1CN(C)S(=O)(=O)c1ccc(Cl)cc1	10[25 µM]
COc1ccc(S(=O)(=O)N(C)C[C@H]2Oc3ccc(NC(=O)Nc4ccc(C(F)(F)F)cc4)cc3C(=O)N([C@@H](C)CO)C[C@H]2C)cc1	61*[25 µM]
O=C(c1cccc(F)c1)N1C[C@@H]2[C@H](c3ccccc31)[C@@H](CO)N2C(=O)C1CC1	2
COc1ccc(CN(C)C[C@@H]2Oc3c(NC(=O)c4cnccn4)cccc3C(=O)N([C@H](C)CO)C[C@H]2C)cc1	-14[25 µM]
COc1ccc(-c2ccc3c(c2)[C@@H]2[C@@H](CCN2C(=O)C2CC2)[C@@H](CO)N3C)cc1	-18
COc1ccc2[nH]c(=O)c3c(c2c1)OC(C)(C)C=C3	38*
CCOC(=O)CN(c1ccccn1)S(=O)(=O)c1ccccc1	3
COc1ccc(CC(=O)OCC(=O)NCc2ccco2)cc1	5
CSc1nsc(SC)c1C(N)=O	78*
CC(=NNC(=S)N1CCN(C2CCCCCC2)CC1)c1ccccn1	51*
CC(=O)Cn1ncc(Br)c(Br)c1=O	99*
CNC[C@H]1Oc2c(N)cccc2C(=O)N(C)C[C@H]1C	0
COc1ccc2c3c([nH]c2c1)[C@H](CO)N(C(=O)Nc1ccc(F)cc1)CC31CN(S(=O)(=O)c2ccc(C)cc2)C1	18[25 µM]
N#C[C@@H]1[C@H](c2ccc(C#Cc3ccccc3F)cc2)[C@@H](CO)N1C(=O)C1CCCC1	94*
COc1cccc(C#Cc2ccc([C@@H]3[C@@H](CO)N(C(=O)C4CCOCC4)[C@H]3C#N)cc2)c1	55*
CCCNC(=O)N1[C@H](CO)[C@H](c2ccc(/C=C/c3ccccc3)cc2)[C@@H]1C#N	66*[25 µM]
O=C(Nc1ncccc1O)c1cc2ccccc2o1	-9
CC1(C)Oc2ccc(C#N)cc2C(N2CCCC2=O)C1O (configuration not stated)	-2[25 µM]
O=C(C[C@@H]1C[C@H]2c3cc(NC(=O)NC4CCCC4)ccc3O[C@H]2[C@@H](CO)O1)NCc1cccnc1	3
CN(C)C(=O)c1ccc(-c2ccccc2[C@@H]2[C@H](C#N)N(C(=O)C3CCCC3)[C@H]2CO)cc1	-3
Cc1sc2ncnc(SCc3ccco3)c2c1C	4
SMILES	CD40 NFkB inh
OCCOCCN1CCN(C(c2ccccc2)c2ccc(Cl)cc2)CC1 (configuration not stated)	16
C[C@@H]1CN(C)C(=O)c2cccc(N)c2O[C@H]1CN(C)S(C)(=O)=O	3
N#C[C@H]1[C@@H](c2ccccc2C2=CCCC2)[C@@H](CO)N1C(=O)C1CCC1	18[25 µM]
CNC[C@@H]1Oc2ccc(N)cc2C(=O)N(C)C[C@H]1C	10
CC(C)NC(=O)N1C[C@@H]2[C@H](c3ccccc31)[C@@H](CO)N2C(=O)Nc1ccccc1	1[25 µM]
CCC(=O)N[C@@H]1C=C[C@H](CC(=O)NCC2CC2)O[C@@H]1CO	-2
O=C(O)CCC(=O)c1ccc2c(c1)OCCO2	-13
O=C(c1cccnc1)N1C[C@@H]2[C@H](c3ccccc31)[C@H](CO)N2C(=O)C1CCCC1	3[25 µM]
